Among the data in PubChem BioAssay (NCI) are growth values, retold here.

About 83,000 compounds went through this panel and 20% of them were active in at least one assay; those are over-represented in the sample as a whole.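 Treatment: one concentration, 48 hours, 96-well format. Scoring: percent growth, with anything below 10 considered active.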 A number with no mark means an inactive call. Active and inactive are the calls of the source.

What all share (experiment): NCI-60 one-dose screen, 48 h (100 = growth as untreated, 0 = no growth, -100 = all killed)
Common to all, as to conditions: 10 µM unless noted

Assay [1] has as its system T-47D breast.
In assay [2] the test system is BT-549 breast.
Assay [3] relates to MDA-MB-435 melanoma.
Assay [4] concerns SW-620 colon.
For assay [5], the system named is MCF7 breast.
Assay [6] concerns HCT-116 colon.
Assay [7] has as its system HCC-2998 colon.
For assay [8], the system named is KM12 colon.

Take `CCc1c(C)c2cc3c(c(C)c2oc1=O)OCC(=O)N3`: the growth in assay [1] was 58.6%; in assay [2], 74.7%; in assay [3], 74.5%; in assay [4] it was 90.3%; in assay [5], 82.1%; in assay [6], 52.7%. Also, the growth in assay [7] was 90%; in assay [8] it was 84.3%.
In the case of `Nc1nc(-c2cc3c(cc2Cl)NC(=O)/C3=C/c2ccccc2)cs1`, the growth was 7.52% (active) in assay [1]; 55.7% in assay [2]; 24.4% in assay [3]; 40.4% in assay [4]; 7.09% (active) in assay [5]; 14.5% in assay [6]. For the same molecule, the growth in assay [7] is 58%; in assay [8], 45.5%.
Consider `C/C(=N/O)c1ccc(NC(=O)Cn2nc(-c3ccc(Cl)cc3)nc2N)cc1`, for which the growth was 87% in assay [1]; 116% in assay [2]; 109% in assay [3]; 104% in assay [4]; 84.9% in assay [5]; 107% in assay [6]. Besides, the growth is 103% in assay [7] and 98.4% in assay [8].
In the case of `Cc1cccc(CC(=O)c2ccccc2)n1`, the growth in assay [1] was 94.2%; in assay [2] it was 111%; in assay [3] it was 99%; in assay [4], 91.3%; in assay [5], 92%; in assay [6], 90.5%. Also, the results for the growth in assay [7] and in assay [8] were 94.6% and 88.1%, respectively.
Consider `Cc1c(NC(=O)c2sc3nc4c(cc3c2N)CN(Cc2ccccc2)CC4)cccc1C(F)(F)F`, for which the growth in assay [1] was 48.9%; in assay [2] it was 49.2%; in assay [3], 13.1%; in assay [4], 19.3%; in assay [5], 16.4%; in assay [6] it was 19.5%. Moreover, the growth in assay [7] was 64.7%; in assay [8] it was 27%.
Take `O=C1COc2ccccc2C(=O)N1CCCCNc1ccccc1`: the growth in assay [1] is 73.3%; in assay [2] it was 46%; in assay [3], 98.1%; in assay [4] it was 92.3%; in assay [5], 82.8%; in assay [6] it was 77.4%. In addition, the figures for the growth in assay [7] and in assay [8] were 94.5% and 79.9%, respectively.
Take `O=C(O)c1ccc2nc(-c3ccc(OCCCCCOc4ccc(-c5nc6ccc(C(=O)O)cc6[nH]5)cc4)cc3)[nH]c2c1`: the growth in assay [1] is 51.2%; in assay [2], 130%; in assay [3] it was 189%; in assay [4], 57.1%; in assay [5] it was 82.3%; in assay [6], 88.6%. In addition, the growth in assay [7] is 16.4%; in assay [8] it was 98.6%.
For `COc1ccc(-c2ccc(NC(=O)Nc3ccc(Cl)c(C(F)(F)F)c3)c(C)n2)cc1`, the growth is 21.5% in assay [1]; 66.2% in assay [2]; 71.9% in assay [3]; 67% in assay [4]; 36.7% in assay [5]; 23.7% in assay [6]. Also, the growth in assay [7] is 69.2%; in assay [8], 37.4%.
On to `CCCCOc1c(N)cc(Cl)cc1C(=O)OCCN(CC)CC`, for which the growth was 99.8% in assay [1]; 76.5% in assay [2]; 111% in assay [3]; 99.2% in assay [4]; 93.3% in assay [5]; 80.3% in assay [6]. Further, the growth in assay [7] is 109%; in assay [8] it was 104%.
On to `O=c1c(-c2ccc3c(c2)OCO3)coc2c(CO)c(O)ccc12`, for which the growth in assay [1] was 19.2%; in assay [2], -43% (active); in assay [3], 49.9%; in assay [4] it was 38.1%; in assay [5], 20.6%; in assay [6] it was -8.96% (active). Also, the figures for the growth in assay [7] and in assay [8] were 4.46% (active) and 26.8%, respectively.
For `C#CCn1c(-c2cc(OC)c(OC)cc2Br)nc(-c2ccccc2)c1-c1ccccc1`, the growth in assay [1] was 39.3%; in assay [2], 60.7%; in assay [3], 6.82% (active); in assay [4], 23.9%; in assay [5], 19.4%; in assay [6], 19.9%. Moreover, the growth in assay [7] is 66.8%; in assay [8], 20%.
Regarding `CCOC(=O)C(C)(CSSCC(C)(NC(=O)c1ccc2ccccc2c1)C(=O)OCC)NC(=O)c1ccc2ccccc2c1` (centres undefined), the growth in assay [1] is 86.6%; in assay [2], 138%; in assay [3], 96.3%; in assay [4] it was 96.5%; in assay [5] it was 92.2%; in assay [6], 47%. The figures for the growth in assay [7] and in assay [8] were 119% and 107%, respectively.
In the case of `CCOC(=O)NNc1nncc2ccccc12`, the growth in assay [1] is 94.8%; in assay [2] it was 113%; in assay [3], 100%; in assay [4], 104%; in assay [5], 105%; in assay [6] it was 106%. The growth in assay [7] was 103%; in assay [8] it was 101%.
`COc1ccc(C[C@H](N)C(=O)N[C@@H]2[C@@H](CO)OC(n3cnc4c(N(C)C)ncnc43)[C@@H]2O)cc1` (some centres undefined): the growth in assay [1] is -8.69% (active); in assay [2], -72.1% (active); in assay [3], -85.4% (active); in assay [4], -67.8% (active); in assay [5] it was -7.03% (active); in assay [6] it was -84.6% (active). Moreover, the growth is -94.6% (active) in assay [7] and -85.2% (active) in assay [8].
As for `CCN(CC)c1ccc(C2CC(c3cc(OC)c(OC)c(OC)c3)=NN2)cc1` (centres undefined), the growth in assay [1] is 29.9%; in assay [2], -2.69% (active); in assay [3] it was 21.6%; in assay [4], 18.4%; in assay [5], 6.88% (active); in assay [6] it was 9.61% (active). Further, the growth in assay [7] is 21.2%; in assay [8], 11.1%.
On to `O=C(Nc1cccc(-n2ccc3c(NC(=O)c4ccccc4)nccc32)c1)c1cc(N2CCOCC2)cc(C(F)(F)F)c1`, for which the growth in assay [1] is 66.3%; in assay [2], -13.1% (active); in assay [3], -13.3% (active); in assay [4], 14.2%; in assay [5] it was 21.3%; in assay [6], 1.44% (active). The growth in assay [7] is 28.8%; in assay [8] it was -3.61% (active).
In the case of `O=C(COc1ccc(Cl)cc1Cl)N1N=C(c2ccc(Cl)cc2Cl)CC1(O)c1cc(F)c(Cl)cc1Cl` (centres undefined), the growth in assay [1] is 98.8%; in assay [2], 111%; in assay [3], 107%; in assay [4] it was 116%; in assay [5] it was 95.6%; in assay [6], 95%. The values for the growth in assay [7] and in assay [8] were 124% and 117%, respectively.
`CC(C)[C@@H]1NC(=O)[C@]2(C)CSC(=N2)c2ccnc(c2)CNC(=O)C[C@@H](/C=C/CCS)OC1=O`: the growth is -24.6% (active) in assay [1]; 42.7% in assay [2]; 5.07% (active) in assay [3]; 4.68% (active) in assay [4]; 16.1% in assay [5]; -39.2% (active) in assay [6]. Further, the growth is -66.5% (active) in assay [7] and 6.09% (active) in assay [8].
For `C=C1C(=O)O[C@H]2[C@H]1CC/C(COC(=O)c1ccc3ccccc3c1)=C\CC[C@@]1(C)O[C@@H]21`, the growth in assay [1] is -55.2% (active); in assay [2], -55.2% (active); in assay [3], -73.8% (active); in assay [4] it was -37.9% (active); in assay [5], -36.1% (active); in assay [6], -90.6% (active). Moreover, the values for the growth in assay [7] and in assay [8] were 42% and 32.8%, respectively.
Regarding `Nc1nc(Nc2ccc(OCc3cccc(F)c3)cc2)c2c(n1)[nH]c1ccc(O)cc12`, the growth was -59.8% (active) in assay [1]; -84.9% (active) in assay [2]; -41% (active) in assay [3]; -49.5% (active) in assay [4]; -82.7% (active) in assay [5]; -97.1% (active) in assay [6]. The growth in assay [7] is -17.6% (active); in assay [8], -48% (active).
With `O=S(=O)(CCN1CCOCC1)Nc1cncc(-c2ccc3ncnc(Nc4ccc(F)c(Cl)c4)c3c2)c1`, the growth in assay [1] is -17.9% (active); in assay [2], 49.7%; in assay [3], 87.2%; in assay [4], 90.2%; in assay [5] it was 47.3%; in assay [6], 56.1%. The results for the growth in assay [7] and in assay [8] were 74.4% and 95.9%, respectively.
In the case of `Nc1nccc2c1ccn2-c1ccc(NC(=O)c2ccc(N3CCOCC3)c(C(F)(F)F)c2)cc1`, the growth in assay [1] is 39%; in assay [2], 26.5%; in assay [3], -8.07% (active); in assay [4], -32.8% (active); in assay [5] it was -18.2% (active); in assay [6] it was 4.53% (active). Moreover, the growth was 39.1% in assay [7] and -41.4% (active) in assay [8].
As to `CCCCNC(=O)Oc1ccc(/C(=C(/CC)Cc2ccccc2)c2ccc(OCCCN(C)C)cc2)cc1`, the growth in assay [1] is 60.7%; in assay [2], 95.4%; in assay [3] it was 83.3%; in assay [4] it was 77.3%; in assay [5] it was 27.9%; in assay [6], 67.9%. Besides, the growth is 88.3% in assay [7] and 78.3% in assay [8].
Consider `O=C(Cn1c2ccccc2c2ccncc21)N/N=C\c1ccc2ccccc2c1`, for which the growth in assay [1] was 35%; in assay [2], 52.5%; in assay [3], 24.5%; in assay [4], 26.4%; in assay [5], 11.7%; in assay [6], -41.7% (active). In addition, the growth in assay [7] is 74.5%; in assay [8], 36%.
With `Nc1nc(Cl)cc(NCc2ccc(CNc3cc(Cl)nc(N)n3)cc2)n1`, the growth in assay [1] is 69.2%; in assay [2] it was 72.6%; in assay [3], 106%; in assay [4], 87.4%; in assay [5], 103%; in assay [6] it was 83.3%. Also, the growth in assay [7] is 101%; in assay [8], 99%.
Take `COc1ccc(Cl)cc1NC(=O)c1cc2c([nH]1)-c1nc(N)sc1CCC2`: the growth in assay [1] was 88.2%; in assay [2], 102%; in assay [3], 103%; in assay [4], 107%; in assay [5], 98.9%; in assay [6], 110%. Besides, the growth was 109% in assay [7] and 97.3% in assay [8].
In the case of `COc1cc(-c2nc(N)n(CC(=O)Nc3ccc(/C(C)=N\O)cc3)n2)cc(OC)c1OC`, the growth in assay [1] was 91.2%; in assay [2], 108%; in assay [3], 82%; in assay [4] it was 95.2%; in assay [5] it was 89.2%; in assay [6], 101%. Also, the growth in assay [7] is 102%; in assay [8], 97.3%.
Turning to `COc1ccccc1S(=O)(=O)Nc1ccc2c3c(cc(-c4ccoc4)nc13)C(=O)N2C`, the growth is 70.1% in assay [1]; 78.7% in assay [2]; 32.8% in assay [3]; 71.3% in assay [4]; 35.5% in assay [5]; 63% in assay [6]. Also, the growth was 74.7% in assay [7] and 58.1% in assay [8].
